For 7 compounds, growth results are on record in PubChem BioAssay (NCI).

Compounds without any hit were thinned out: in the full panel of roughly 83,000, 20% have a hit.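 Results are percent growth after 48 hours of single-concentration exposure. 100 means growth as in untreated cells, lower positive values show inhibition; negative values down to -100 show cell death.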 A number with no mark means an inactive call. Activity calls are given as the source filed them. The calls were made as follows: active = growth percent below 10; inactive = the rest.

Among the test systems are NCI-H23 lung; NCI-H226 lung; NCI-H322M lung; HOP-62 NSCLC; NCI-H460 lung; HOP-92 NSCLC; NCI-H522 lung; A549/ATCC NSCLC; 786-0 renal; COLO 205 colon; DU-145 prostate; K-562 leukemia; MALME-3M melanoma; MDA-MB-231 breast; RXF 393 renal; SF-268 CNS; SF-295 CNS; SF-539 CNS; UACC-257 melanoma; M14 melanoma.
Holding throughout (experiment): NCI-60 one-dose screen, 48 h (100 = growth as untreated, 0 = no growth, -100 = all killed)
What all share (settings): 10 µM unless noted

As for `CCCCC(=O)OC1CCCCC1C` (stereo not given), the growth was 97.3% in the test on NCI-H23 lung; 79.1% in the test on NCI-H226 lung; 111% in the test on NCI-H322M lung; 98.9% in the test with HOP-62 NSCLC; 104% in the test with NCI-H460 lung; 77.6% in the test on HOP-92 NSCLC. Further, the growth in the test on NCI-H522 lung is 83%; with A549/ATCC NSCLC it was 72.3%; with 786-0 renal, 92.4%; in the test on COLO 205 colon, 100%; in the test on DU-145 prostate it was 105%; in the test with K-562 leukemia, 98.8%. Further, the growth is 94.6% in the test with MALME-3M melanoma; 106% in the test on MDA-MB-231 breast; 93.4% in the test on RXF 393 renal; 98.7% in the test on SF-268 CNS; 97% in the test with SF-295 CNS; 103% in the test on SF-539 CNS. Also, the growth in the test on UACC-257 melanoma was 78.5%; in the test on M14 melanoma, 95.4%.

For `COc1ccc2c(c1)c(-c1nc(-c3c[nH]c4ncccc34)cs1)cn2CCNC(=O)OC(C)(C)C`, the growth with NCI-H23 lung is 70.6%; in the test on NCI-H226 lung it was 72%; with NCI-H322M lung it was 82.6%; in the test with HOP-62 NSCLC, 64.1%; with NCI-H460 lung it was 82.2%; in the test with HOP-92 NSCLC, 54.9%. Besides, the growth was 61% in the test on NCI-H522 lung; 72.6% in the test on A549/ATCC NSCLC; 73.6% in the test with 786-0 renal; 84.6% in the test with COLO 205 colon; 89.3% in the test with DU-145 prostate; 62.4% in the test on K-562 leukemia. Moreover, the growth with MALME-3M melanoma was 103%; in the test on MDA-MB-231 breast, 53.2%; in the test on RXF 393 renal, 83.1%; with SF-268 CNS, 83.5%; in the test with SF-295 CNS, 85.1%; with SF-539 CNS it was 66.5%. Further, the growth was 98.5% in the test on UACC-257 melanoma and 69.3% in the test on M14 melanoma.

Consider `N#C/C(=C\c1ccc(-c2ccccc2)o1)c1nc(-c2ccco2)cs1`, for which the growth is 82.7% in the test with NCI-H23 lung; 81.3% in the test with NCI-H226 lung; 84.6% in the test on NCI-H322M lung; 98.6% with HOP-62 NSCLC; 85% in the test on NCI-H460 lung; 87.4% in the test on HOP-92 NSCLC. Besides, the growth in the test on NCI-H522 lung was 93.8%; in the test with A549/ATCC NSCLC, 101%; in the test on 786-0 renal, 106%; in the test on COLO 205 colon it was 104%; in the test on DU-145 prostate, 107%; with K-562 leukemia, 93.2%. In addition, the growth was 94.8% in the test with MALME-3M melanoma; 86.3% with MDA-MB-231 breast; 105% in the test on RXF 393 renal; 101% with SF-268 CNS; 97.6% in the test on SF-295 CNS; 94.9% in the test on SF-539 CNS. For the same compound, the growth with UACC-257 melanoma is 103%; in the test on M14 melanoma it was 93.8%.

For `COc1ccc(-c2c(-c3nc4ccc(N5CCOCC5)cc4[nH]3)[nH]c(C)c2C(C)=O)cc1`, the growth with NCI-H23 lung was 52.6%; with NCI-H226 lung it was 49.7%; with NCI-H322M lung, 43.6%; in the test with HOP-62 NSCLC, 30.6%; with NCI-H460 lung it was 57.8%; with HOP-92 NSCLC, 49.5%. The growth in the test with NCI-H522 lung is 37.8%; in the test on A549/ATCC NSCLC it was 48.4%; with 786-0 renal, 45.3%; with COLO 205 colon it was 15.9%; with DU-145 prostate it was 74.6%; in the test with K-562 leukemia, 35.1%. In addition, the growth was 36.4% in the test on MALME-3M melanoma; 37.5% in the test with MDA-MB-231 breast; 44.8% in the test with RXF 393 renal; 70.3% in the test on SF-268 CNS; 35.7% in the test on SF-295 CNS; 36.9% with SF-539 CNS. The growth with UACC-257 melanoma is 44.7%; with M14 melanoma, 35.6%.

Regarding `CC(=O)O[C@H]1CC[C@]2(C)[C@H]3C(=O)C=C4[C@@H]5C[C@](C)(C(=O)N6CCCNCC6)CC[C@]5(C)CC[C@@]4(C)[C@]3(C)CC[C@H]2C1(C)C`, the growth was 40.1% in the test on NCI-H23 lung; 76.6% in the test with NCI-H226 lung; 19.8% in the test on NCI-H322M lung; -50.4% (active) in the test with HOP-62 NSCLC; -83.8% (active) with NCI-H460 lung; 31.1% with HOP-92 NSCLC. Further, the growth is 30% with NCI-H522 lung; -52.8% (active) with A549/ATCC NSCLC; -71.9% (active) in the test with 786-0 renal; -87.7% (active) with COLO 205 colon; 4.85% (active) in the test on DU-145 prostate; -11.3% (active) with K-562 leukemia. Moreover, the growth was -71.7% (active) in the test with MALME-3M melanoma; -84.6% (active) with MDA-MB-231 breast; -89.4% (active) in the test with RXF 393 renal; 69.6% with SF-268 CNS; 60.2% in the test with SF-295 CNS; -92.9% (active) with SF-539 CNS. Besides, the growth in the test with UACC-257 melanoma is 75.7%; with M14 melanoma it was 6.84% (active).

Turning to `Cn1cc(-c2csc(-c3cn(CCCN4CCCCC4)c4ccc(Br)cc34)n2)c2cccnc21`, the growth in the test with NCI-H23 lung was 43.3%; in the test on NCI-H226 lung it was 75.9%; with NCI-H322M lung, 49.7%; in the test with HOP-62 NSCLC it was -56.5% (active); in the test on NCI-H460 lung it was -66.8% (active); with HOP-92 NSCLC it was 31.5%. The growth was 11.7% in the test on NCI-H522 lung; -49% (active) with A549/ATCC NSCLC; -75.9% (active) in the test with 786-0 renal; -79.5% (active) with COLO 205 colon; -26.5% (active) in the test with DU-145 prostate; -63.6% (active) with K-562 leukemia. The growth was -25.7% (active) in the test with MALME-3M melanoma; -50.7% (active) with MDA-MB-231 breast; 23.3% in the test on RXF 393 renal; 46.1% in the test on SF-268 CNS; 31.8% with SF-295 CNS; -73% (active) in the test with SF-539 CNS. Besides, the figures for the growth in the test with UACC-257 melanoma and in the test on M14 melanoma were 68.1% and -88.1% (active), respectively.

With `COc1ccc2c(c1)c(-c1nc(-c3c[nH]c4ncccc34)cs1)cn2CCN`, the growth in the test on NCI-H23 lung is 68%; in the test on NCI-H226 lung, 70.6%; with NCI-H322M lung, 57.7%; in the test with HOP-62 NSCLC, 58.3%; with NCI-H460 lung it was 45%; in the test on HOP-92 NSCLC, 29%. Moreover, the growth is 65.6% with NCI-H522 lung; 48.2% in the test on A549/ATCC NSCLC; 72.1% in the test with 786-0 renal; 32.2% with COLO 205 colon; 59.7% in the test with DU-145 prostate; 41.5% in the test on K-562 leukemia. The growth in the test with MALME-3M melanoma is 81.6%; with MDA-MB-231 breast, 53.7%; in the test with RXF 393 renal, 59.9%; in the test on SF-268 CNS, 80.1%; in the test with SF-295 CNS, 95.3%; in the test on SF-539 CNS it was 68.8%. Moreover, the values for the growth with UACC-257 melanoma and in the test on M14 melanoma were 98.2% and 67.5%, respectively.
